# Screening results deposited in PubChem by National Center for Advancing Translational Sciences (NCATS).
# HEK cytotox: kills HEK 293 cells. HEK 293 viability, ATP luminescence (CellTiter-Glo), 48-72 h. Potency, µM (series often up to 115 µM), for inactives: at the top dose activity change, negative = cytotoxicity, hits mostly inhibitors. actives 6.6% (n = 94,000). AID 1345083; further: on the % scale 0 is the no-effect control and ±100 the full control effect; nearly all actives have a fitted effect of over 60% in size
#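 Viability of HEK 293 cells, plated at 250 cells/well, was judged by cellular ATP after compound treatment for 48 or 72 hr. Luminescence was imaged 10 min after CellTiter-Glo addition at room temperature.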
# hNpr1 antagonist: antagonists of human natriuretic peptide receptor Npr1; P16066; HEK293 hNpr1 GloSensor cGMP, ANP-stimulated luminescence; actives 1.6% (n = 76,000); Potency, µM (series often up to 46.3 µM), inactives show top-dose activity change, negative = inhibition, most hits filed as inhibitors; calls by dose curve; further: on the % scale 0 is the no-effect control and ±100 the full control effect; nearly all actives have a fitted effect of over 60% in size
#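 HEK293 cells stably expressing human Npr1 and cGMP GloSensor pGS-40F, loaded 2 h with 2% GloSensor reagent, given compound 30 min at room temperature. Luminescence read before and 20 min after 0.1 nM hNppA.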
# Luciferase inh: inhibitors of firefly (Photinus pyralis) luciferase; P08659; purified P. pyralis luciferase, luminescence, biochemical; Potency, µM (titrated, usually from 115 µM), actives largely listed as inhibitors; actives 2.5% (n = 76,000); AID 1347043; further: on the % scale 0 is the no-effect control and ±100 the full control effect; nearly all actives have a fitted effect of over 65% in size
#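 Cell-free enzyme assay, 10nM P. pyralis luciferase, luciferin and ATP each at 10uM. Inhibition profiled over a 6-point titration, read as luminescence.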
# GPT2 inh: inhibitors of human GPT2 alanine aminotransferase; Q8TD30; Potency, µM (series often up to 57.7 µM), for the others: top-dose activity change, negative = inhibition, actives largely listed as inhibitors; Recombinant GPT2, coupled pyruvate oxidase/HRP Amplex Red fluorescence; actives 0.25% (n = 100,000); further: on the % scale 0 is the no-effect control and ±100 the full control effect; nearly all actives have a fitted effect of over 60% in size
# Target sequence (Q8TD30 whole entry, looked up): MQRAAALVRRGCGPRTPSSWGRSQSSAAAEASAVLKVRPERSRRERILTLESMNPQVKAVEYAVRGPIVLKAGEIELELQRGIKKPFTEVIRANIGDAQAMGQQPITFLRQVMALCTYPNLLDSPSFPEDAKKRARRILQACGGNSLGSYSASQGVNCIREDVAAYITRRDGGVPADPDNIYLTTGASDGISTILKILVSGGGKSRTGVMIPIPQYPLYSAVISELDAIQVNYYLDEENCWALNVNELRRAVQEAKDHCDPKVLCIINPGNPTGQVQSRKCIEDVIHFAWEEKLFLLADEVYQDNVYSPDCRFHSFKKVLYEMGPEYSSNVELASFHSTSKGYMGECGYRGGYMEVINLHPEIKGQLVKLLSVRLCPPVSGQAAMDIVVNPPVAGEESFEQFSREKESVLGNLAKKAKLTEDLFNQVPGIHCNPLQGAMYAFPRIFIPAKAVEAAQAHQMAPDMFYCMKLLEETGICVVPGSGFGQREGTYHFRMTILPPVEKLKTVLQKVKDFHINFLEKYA
#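 Recombinant GPT2 (10ng/uL) with 250uM a-KG and 2mM L-alanine, 30 min at room temperature, in HEPES pH 7.5 buffer. Pyruvate detected by pyruvate oxidase/HRP/Amplex Red fluorescence after 30 min in the dark; AOA (50uM) as positive control.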
# 3T3 cytotox: cytotoxic compounds in NIH 3T3 cells | NIH 3T3 viability, CellTiter-Glo ATP luminescence, 48-72 h | AID 1345082 | Potency, µM (highest dose often 96.7 µM), inactives show at the top dose activity change, negative = cytotoxicity, hits mostly inhibitors | actives 4.3% (n = 94,000); further: on the % scale 0 is the no-effect control and ±100 the full control effect; nearly all actives have a fitted effect of over 55% in size
#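 NIH 3T3 cells at 400 cells/well received 23 nL of compound by pintool and were incubated 48 or 72 h at 37 °C. Viability was read as ATP-coupled CellTiter-Glo luminescence.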
# NPR1 antag cnf: confirmation of human Npr1 natriuretic peptide receptor antagonists; shares compounds with hNpr1 antagonist; HEK293 hNpr1 cGMP GloSensor luminescence, ANP-stimulated; Potency, µM (series often up to 57.6 µM), for inactives: at the top dose activity change, negative = inhibition, actives largely listed as inhibitors; actives 76% (n = 1,400); calls by dose curve; further: nearly all actives have a fitted effect of over 70% in size
# NPR2 antag: selectivity test of Npr1 antagonists against human Npr2; Potency, µM (highest dose often 57.6 µM), inactives show top-dose activity change, negative = inhibition, hits mostly inhibitors; actives 67% (n = 1,400); shares compounds with hNpr1 antagonist; HEK293 hNpr2 GloSensor cGMP luminescence, CNP-stimulated; AID 1347046; calls by dose curve; further: nearly all actives have a fitted effect of over 70% in size
# FLuc inh counter: FLuc enzyme inhibition, Npr1 counter-screen | Potency, µM (doses to about 57.6 µM), for inactives: at the top dose activity change, negative = inhibition, hits mostly inhibitors | shares compounds with hNpr1 antagonist | actives 0.7% (n = 1,400) | purified FLuc enzyme, luminescence, Km substrate | AID 1347047; further: 0% is about no effect
# GloSensor ctrl: control cell line activity, Npr1 antagonist counter-screen; shares compounds with hNpr1 antagonist; Potency, µM (top dose mostly 57.6 µM), for the others: at the top dose activity change, negative = inhibition, most hits filed as inhibitors; HEK293 GloSensor cGMP, SNP-stimulated, luminescence; AID 1347051; actives 69% (n = 1,400); calls by dose curve; further: on the % scale 0 is the no-effect control and ±100 the full control effect; nearly all actives have a fitted effect of over 70% in size
# The depositor's hits bear a star; i = inactive; ? = inconclusive; / = no result shown; [ ] = dose if it differs, or a comment. In the library only some 10% were active in any assay of this set; here they are far more common. Unless noted, the call rests on the fitted dose curve; in most records, active means well fitted curve in the direction sought with a large enough effect; inconclusive means small, poorly fitted or top-dose-only effect, or another doubt; inactive means no such curve, though single readings can be large; an effect the other way counts as inactive or inconclusive. Potency means the concentration at half of the fitted maximal effect.
SMILES,HEK cytotox,hNpr1 antagonist,Luciferase inh,GPT2 inh,3T3 cytotox,NPR1 antag cnf,NPR2 antag,FLuc inh counter,GloSensor ctrl
Cc1ccc(C(=O)N2CCC3(CC2)N=C(c2ccc(Br)cc2)NO3)cc1,?,16µM*,i,i,-22%,22µM*,19µM*,2%,19µM*
CCOc1ccc(C(=O)N2CCC3(CC2)N=C(c2ccc(Cl)cc2)NO3)cc1,?,8.9µM*,i,-5%,1%,19µM*,17µM*,-3%,15µM*
Cc1ccc(C(C)CCN2CCC(n3nccc3NC(=O)Cc3ccccc3)CC2)o1 (stereo not drawn),-12%,3%,i,-10%,3%,/,/,/,/
COCCn1c2c(c(=O)n1-c1ccccc1)CCN(C(=O)COc1ccccc1)C2,-17%[172 µM],-4%[70.6 µM],i,i,?,/,/,/,/
OCC1CN(c2ncccn2)CC12CCN(Cc1ccc3[nH]ccc3c1)CC2 (stereo not drawn),?,1%,i,0%,-8%,/,/,/,/
COc1cccc(-c2ccc(CN3CCCC3C(=O)NCc3ccccc3F)cc2)c1 (stereo not drawn),?,/,/,-1%,?,/,/,/,/
COc1ccc(CNC(=O)C2CCN(C(=O)C3CN(c4ccc(OC)cc4)C(=O)N3)C2)cc1 (stereo not drawn),-10%,0%,i,-18%,?,/,/,/,/
O=C(OCc1ccccc1)N1CCC2(CC1)C(=O)NN=C2c1cccnc1,?,?,i,i,?,19µM*,22µM*,1%,17µM*
CCOC(=O)[C@H]1C[C@]2(CCCCN(C)C2=O)N(C(=O)c2cc(C)oc2C)[C@H]1c1ccco1,?,/,/,/,-27%,/,/,/,/
COc1ccc(-c2cc(N3CCCC(NC(=O)c4ccc(C)cc4)C3)n[nH]2)cc1 (stereo not drawn),?,-9%,?,i,?,/,/,/,/
O=C(c1ccc(F)c(F)c1)N1CCN(C(=O)c2nnn3c2COC(c2ccc(Cl)cc2)C3)CC1 (stereo not drawn),-46%,13µM*,i,i,?,22µM*,22µM*,8%,19µM*
COc1ccc(CCNC(=O)c2ccc3nnc(-c4ccc(Cl)cc4)n3c2)cc1,-6%,/,/,i,-21%,/,/,/,/
O=C(CC1CCCCC1)NCC(=O)N1CCCCCCNC(=O)CC1c1ccccc1 (stereo not drawn),2%,-17%,i,i,1%,/,/,/,/
CN1CCC(NC(=O)C2(C)CCc3cnc(Nc4ccccc4)nc32)CC1 (stereo not drawn),?,-3%[70.6 µM],i,0%[88.5 µM],?,/,/,/,/
Cc1ccc(C(=O)N2CCN(c3cc(-c4cccs4)[nH]n3)CC2)c(C)c1,45µM*,?,i,i,7.9µM*,27µM*,24µM*,4%,27µM*
COc1cccc(CC(=O)NC2CCN(c3cc(-c4ccc(Cl)cc4)[nH]n3)CC2)c1,-30%,?,i,i,-24%,?,?,-3%,?
COc1ccc(CN2C(=O)CO[C@H]3CN(Cc4c[nH]c5ccccc45)C[C@H]32)cc1,?,?,i,3%[88.5 µM],?,/,/,/,/
CC(C)C[C@@H]1N[C@H](C(=O)NCc2ccccc2)Cc2cn(Cc3ccncc3)c3cccc1c23,?,-5%,i,-3%,?,/,/,/,/
COc1ccc(-c2nnc(C[C@@H]3C[C@@H](C(C)C)[C@H](CNC(=O)c4ccc(F)cc4)C=C3C)o2)cc1,?,?,i,-31%,?,?,-25%,-1%,?
COc1ccc(NC(=O)Cn2c(N(C)Cc3ccccc3)nc(C)cc2=O)cc1OC,?,4.5µM*,i,i,?,6.9µM*,11µM*,2%,7.7µM*
O=C(Nc1ccc(Cl)cc1)c1nc2c(o1)CCN(Cc1cccc(F)c1F)CC2,32µM*,3.5µM*,i,-3%[88.5 µM],?,6.3µM*,9.9µM*,-6%[86.2 µM],7µM*
O=C1c2c(nc(CNCc3cccc(Cl)c3)n2Cc2ccccc2)NCCN1CCOc1ccccc1,?,-29%,i,1%,?,?,?,2%,?
CC(C)c1ccc(CC(=O)N2CCCc3ncc(C(=O)Nc4ccccc4)cc32)cc1,28µM*,3.5µM*,i,0%[88.5 µM],28µM*,5.6µM*,6.3µM*,3%[86.2 µM],5µM*
COc1cc(NC(=O)O[C@@H]2CC[C@]3(C)C(CC[C@@H](O)[C@H]3CC(=O)N3CC[C@@H](O)C3)[C@]2(C)CO)cc(OC)c1OC (stereo partly drawn),1%,1%,i,-13%,-11%,/,/,/,/
COc1ccccc1CN1CCc2nc(C(=O)Nc3ccc(Cl)cc3)oc2CC1,28µM*,13µM*,i,i,50µM*,14µM*,18µM*,0%[86.2 µM],13µM*
SMILES,HEK cytotox,hNpr1 antagonist,Luciferase inh,GPT2 inh,3T3 cytotox,NPR1 antag cnf,NPR2 antag,FLuc inh counter,GloSensor ctrl
COCCCNC(=O)c1cn2cc(-c3ccc(C(F)(F)F)cc3)sc2n1,?,/,/,-20%,?,/,/,/,/
COc1cccc(C(=O)N2CCN(c3cc(-c4ccc(Cl)cc4)[nH]n3)CC2)c1OC,?,11µM*,i,i,?,22µM*,22µM*,4%,17µM*
CC1(c2ccccc2)N(Cc2ccccc2F)C(=O)OC12CCN(C(=O)CCc1ccccn1)CC2 (stereo not drawn),?,3%,i,-5%,?,/,/,/,/
CC(=O)Nc1ccc(S(=O)(=O)N[C@H]2CO[C@H]3[C@@H]2OC[C@@H]3Nc2nccc(-c3cccc(F)c3)n2)cc1,16µM*,11µM*,i,-7%,?,14µM*,17µM*,1%,12µM*
Cc1csc(NC(=O)c2cnc3c(c2)N(C(=O)Cc2ccc(C(C)C)cc2)CCC3)n1,35µM*,22µM*,i,-2%[88.5 µM],?,31µM*,35µM*,-13%[86.2 µM],28µM*
COCCCn1c(=O)c(C(=O)N2CCN(C(=O)C3CC3)CC2)nc2cccnc21,0%,/,/,1%,-7%,/,/,/,/
COc1ccccc1Nc1ccnc(N2CCCC2C(=O)N2CCOCC2)n1 (stereo not drawn),-8%,/,/,i,-25%,/,/,/,/
Cc1cc(=O)n(CC(=O)Nc2ccc(Br)cc2F)c(N(C)Cc2ccccc2)n1,?,?,i,i,?,22µM*,19µM*,0%,19µM*
O=C(NCc1cccc(F)c1)C1CCN(C(=O)c2ccc(-c3cncnc3)cc2)CC1,-17%,/,/,1%,?,/,/,/,/
Cc1ccc(CCNC(=O)c2cc3c(=O)[nH]c(C)cn3n2)cc1,-6%,2%,?,-1%,-10%,/,/,/,/
